Results on 13 molecules are retold here after PubChem BioAssay (NCATS).

Experiment [1] can be described thus: Cell Viability - BJ (AID 421; calls by dose curve;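 further: potency means the concentration at half of the fitted maximal effect; cells exposed to compound for 40 hours at 37 °C before readout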). The conditions noted are these: BJ fibroblast viability, qHTS. A digest of the protocol: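 Cytotoxicity in human BJ foreskin fibroblasts is scored as loss of cellular ATP after a 40-hour exposure, measured by luciferase luminescence. Controls are DMSO and 100 uM tamoxifen.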
The nature of experiment [2]: Cell Viability - Jurkat (AID 426;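 active means dose-dependent loss of cell ATP signal giving a full or clear fitted curve, ranked by lower potency value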;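 further: potency means the concentration at half of the fitted maximal effect; cells exposed to compound for 40 hours at 37 °C before ATP read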). As to conditions: qHTS. A digest of the protocol: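 Cytotoxicity was scored as loss of cellular ATP, measured by luciferase-based luminescence, in Jurkat clone E6-1 cells after 40 h compound treatment; tamoxifen and doxorubicin served as positive controls.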
For orientation: qHTS replaces the single test concentration by a dilution series.

Experiment [3] is described as follows: Cell Viability - Hek293 (AID 427;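 active means compounds whose dose-response curve shows a full or clear partial loss of cell viability, called from curve shape rather than a numeric limit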;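 further: potency means the concentration at half of the fitted maximal effect; cells exposed to compound for 40 hours at 37 °C before reading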). The conditions noted are these: qHTS. A digest of the protocol:
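qHTS, human embryonic kidney (adenovirus-transformed) cells; 40 hr cpd, 37 °C; CellTiter-Glo ATP luminescence. Norm: DMSO = 0, 100 uM tamoxifen = 100% inhibition. Hill-fit AC50.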

A short description of experiment [4]: Cell Viability - HepG2 (AID 433; calls by dose curve; further: potency means the concentration at half of the fitted maximal effect). The conditions noted are these: qHTS. The procedure, abridged: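 Read-out is luciferase-based quantitation of cellular ATP as a measure of viable HepG2 cells after 40 h treatment at 37 °C. Signal decrease is scaled between DMSO-only and 100 uM tamoxifen controls, with AC50 fitted by the Hill equation.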
Experiment [5] is described as follows: Cell Viability - MRC5 (AID 434; calls by dose curve;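 further: potency means the concentration at half of the fitted maximal effect; cells exposed to compound for 40 hours at 37 °C; potency reflects cytotoxicity seen as loss of intracellular ATP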). As to conditions: MRC5 lung fibroblast viability, qHTS. The procedure, abridged:
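Decrease in intracellular ATP, quantified by luciferase light output, reflects compound toxicity toward MRC5 cells exposed for 40 hr in complete culture medium. Concentration-response curves, scaled between DMSO and 100 uM tamoxifen, gave AC50 values.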

Experiment [6] can be described thus: Cell Viability - SK-N-SH (AID 435; calls by dose curve;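 further: potency means the concentration at half of the fitted maximal effect; compound exposure lasted 40 h at 37 °C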). As to conditions: SK-N-SH neuroblastoma cell viability qHTS. A digest of the protocol: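 Luminescent ATP signal served as the viability read-out after 40 hours of compound treatment of human neuroblastoma SK-N-SH cells. Concentration-response data, scaled between DMSO and 100 uM tamoxifen, gave AC50 values by standard Hill modeling.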

The target of experiment [7] is Mitogen-activated protein kinase 10 (Mus musculus) (UniProt Q61831). The experiment can be described thus: JNK3 AlphaScreen Assay (AID 530; active means well fitted curve in either direction with a large enough effect, not every such curve was filed as active;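 further: kinase came from lysate of stimulated human HepG2 cells; signal reports phosphorylation of biotinylated GST-cJun 1-79 at Ser73 with 10 µM ATP; on the % scale 0 is the no-effect control and ±100 the full control effect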). A digest of the protocol: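 Biotinylated GST-cJun(1-79) served as substrate for JNK3 in HepG2 lysates stimulated with IL-1beta and TNF-alpha. ATP was 10 uM final, pH 7.6. Ser73 phosphorylation was quantified by AlphaScreen (680 nm excitation).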

Experiment [8] can be described thus: Cell Viability - NIH 3T3 (AID 541).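 Further: plate controls were DMSO alone for no effect and tamoxifen positive control for full effect; nearly all actives have a fitted effect of over 25% in size.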 The conditions noted are these: NIH 3T3 cell viability, qHTS; activity change, negative = cytotoxicity: at 92.2 µM (top of the series). A digest of the protocol: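 In this cytotoxicity screen, acute toxicity is scored as an ATP drop measured by CellTiter-Glo in NIH 3T3 fibroblasts following a 40 hr, 37 °C incubation with compound.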

Experiment [9] is described as follows: Cell Viability - HUV-EC-C (AID 542). Further: nearly all actives have a fitted effect of over 35% in size. Further: potency means the concentration at half of the fitted maximal effect. On activity change, negative = cytotoxicity: on the % scale 0 is the no-effect control and ±100 the full control effect. A digest of the protocol: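 Concentration-dependent ATP loss in HUV-EC-C cells is the measure. Exposure lasts 40 hr at 37 °C; luminescence follows CellTiter-Glo addition, and Hill fits give AC50.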
A short description of experiment [10]: Cell Viability - H-4-II-E (AID 543). Further: nearly all actives have a fitted effect of over 35% in size. Further: potency means the concentration at half of the fitted maximal effect. A digest of the protocol: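 AC50 from Hill-modelled qHTS concentration-response curves. H-4-II-E rat hepatoma cells in complete medium, 40 hr exposure at 37 °C, viability by CellTiter-Glo ATP luminescence.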
A short description of experiment [11]: Cell Viability - SH-SY5Y (AID 544). Further: nearly all actives have a fitted effect of over 55% in size. Further: potency means the concentration at half of the fitted maximal effect. A digest of the protocol:
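Quantitative HTS in SH-SY5Y neuroblastoma cells, 40 hr treatment at 37 °C, ATP content by luciferase luminescence; AC50 from Hill fits.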

A short description of experiment [12]: Cell Viability - Mesenchymal (AID 546).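 Further: cells exposed to compound for 40 hours before reading; 0% = DMSO only and -100% = 100 µM tamoxifen.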 The procedure, abridged:
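In this qHTS cytotoxicity format, glomerulus-derived human mesenchymal kidney cells received compound for 40 hr, then luciferase-based ATP quantitation. Concentration-response data were fitted with the Hill equation.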

Experiment [13] can be described thus: Cell Viability - N2a (AID 540).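 Further: cells exposed to compound for 40 h at 37 °C; plate controls were DMSO alone for no effect and tamoxifen control for full effect; nearly all actives have a fitted effect of over 45% in size.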 The conditions noted are these: N2a mouse neuroblastoma cell viability; at 92.2 µM (top of the series). The procedure, abridged:
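In this qHTS cytotoxicity screen, ATP-dependent luciferase luminescence reports viable N2a cells after a 40 hr compound exposure in complete culture medium. Potencies are AC50 values from standard Hill equation fits.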

The target of experiment [14] is Glucocorticoid receptor (Homo sapiens) (UniProt P04150). Put plainly: GR-GFP Redistribution (AID 450;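 active means compounds whose dose series gives a full or clear partial fitted curve of increased nuclear translocation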; further: potency means the concentration at half of the fitted maximal effect). The conditions noted are these: U2OS GR-GFP nuclear translocation, laser cytometry, 2 h.
Chain of Glucocorticoid receptor (Homo sapiens) (P04150 whole entry, looked up, the tested form may be a part): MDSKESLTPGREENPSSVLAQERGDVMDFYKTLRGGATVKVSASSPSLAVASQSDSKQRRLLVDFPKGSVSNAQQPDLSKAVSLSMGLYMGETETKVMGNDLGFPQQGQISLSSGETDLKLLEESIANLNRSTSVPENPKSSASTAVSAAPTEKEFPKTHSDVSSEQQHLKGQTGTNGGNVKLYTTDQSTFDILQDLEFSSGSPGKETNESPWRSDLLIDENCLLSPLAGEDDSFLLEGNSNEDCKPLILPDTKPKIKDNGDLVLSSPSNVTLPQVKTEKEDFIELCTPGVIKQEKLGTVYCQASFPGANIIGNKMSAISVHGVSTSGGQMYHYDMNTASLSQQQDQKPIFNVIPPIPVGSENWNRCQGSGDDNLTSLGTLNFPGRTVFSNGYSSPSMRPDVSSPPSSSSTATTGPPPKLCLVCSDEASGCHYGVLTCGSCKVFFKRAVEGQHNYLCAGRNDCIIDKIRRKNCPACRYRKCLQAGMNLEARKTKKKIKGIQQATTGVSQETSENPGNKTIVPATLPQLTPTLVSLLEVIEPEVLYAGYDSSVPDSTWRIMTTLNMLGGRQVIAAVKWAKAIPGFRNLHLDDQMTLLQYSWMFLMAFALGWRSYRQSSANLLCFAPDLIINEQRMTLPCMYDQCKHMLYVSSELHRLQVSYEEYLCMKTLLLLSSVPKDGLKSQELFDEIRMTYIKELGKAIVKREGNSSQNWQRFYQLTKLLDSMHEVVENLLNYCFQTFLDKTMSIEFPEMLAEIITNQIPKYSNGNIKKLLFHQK
The target is the same in experiment [15]. Put plainly: GR-EFC Redistribution (AID 451; calls by dose curve; further: potency means the concentration at half of the fitted maximal effect). As to conditions: CHO-K1 GR-EFC translocation, beta-gal luminescence, 2 h. The procedure, abridged: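 CHO-K1 cells stably expressing nuclear-localized β-gal enzyme acceptor and GR fused C-terminally to the enzyme donor fragment; ligand-driven nuclear translocation restores β-gal by complementation. Compounds titrated up to 46 uM final, 2 h at 37 °C; luminescence read.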

Each structure is given as a SMILES string. Several values for one entry are separate records, joined by “and”; a condition that tells them apart may be missing. Equal values may be shown once. Unmarked numbers belong to inactive results. Inconclusive results are not listed. Activity calls are given as the source filed them. Unless noted, the call rests on the fitted dose curve; in most records, active means well fitted curve in the direction sought with a large enough effect; inconclusive means small, poorly fitted or top-dose-only effect, or another doubt; inactive means no such curve, though single readings can be large; an effect the other way counts as inactive or inconclusive.

For `C[C@H]1O[C@@H](O[C@H]2[C@@H](O)C[C@H](O[C@H]3[C@@H](O)C[C@H](O[C@H]4CC[C@@]5(C)[C@H](CC[C@@H]6[C@@H]5C[C@@H](O)[C@]5(C)[C@@H](C7=CC(=O)OC7)CC[C@]65O)C4)O[C@@H]3C)O[C@@H]2C)C[C@H](O)[C@@H]1O`, the Potency is 0.00125 µM (active) in experiment [1]; 0.00438 µM (active) in experiment [2]; 0.0128 µM (active) in experiment [3]; 0.0159 µM (active) in experiment [4]; over 92 µM in [5]; 0.0073 µM (active) in experiment [6]. Moreover, the values for the Potency in experiment [9] and in experiment [11] were 0.02 µM (active) and 0.0126 µM (active), respectively. Also, the molecule was classed as inactive in [7] and in experiment [12]. Moreover, the activity change, negative = cytotoxicity in experiment [8] was -91% (active). The Potency entry in [10] is “inactive”.
Consider `NCCN`, for which the Potency in experiment [1], in experiment [2], in [3], in [4], in [5] and in experiment [6] was over 92 µM in each case. The outcome in experiment [7] and in experiment [12] was inactive. Also, the activity change, negative = cytotoxicity in experiment [13] is 5.1%; in [8], -4.12%. The Potency result in experiment [9], in experiment [10] and in experiment [11] was “inactive” in each case.
`COc1ccc(C[C@H](C)NC[C@@H](O)c2ccc(O)c(NC=O)c2)cc1`: the Potency in experiment [14] and in [15] was over 46 µM throughout. For the same molecule, the molecule was classed as inactive in experiment [7].
On to `C/C=C/C=C/C(=O)O`, for which the Potency in experiment [1], in experiment [2], in experiment [3], in experiment [4], in [5] and in experiment [6] was over 92 µM in each case. Moreover, the molecule was called inactive in [7] and in [12]. Also, the values for the activity change, negative = cytotoxicity in [13] and in experiment [8] were -0.963% and 8.21%, respectively. In addition, the Potency entry in [9], in experiment [10] and in experiment [11] was “inactive” throughout.
As to `Cc1ccc(S(=O)(=O)O)cc1C`, the Potency in experiment [1], in experiment [2], in [3], in experiment [4], in experiment [5] and in experiment [6] was over 92 µM in each case. Further, the molecule was classed as inactive in experiment [7] and in experiment [12]. Further, in experiment [13], the activity change, negative = cytotoxicity was -7.07%. Besides, the Potency entry in experiment [9], in [10] and in experiment [11] was “inactive” each time.
Consider `CCCCO`, for which the Potency in experiment [1], in experiment [2], in experiment [3], in experiment [4], in [5] and in [6] was over 92 µM each time. Further, the result in experiment [7] and in [12] was inactive. For the same molecule, the activity change, negative = cytotoxicity was -5.68% and -4.88% in [13]; -12.4% and 2.4% in [8]. Moreover, the Potency result in experiment [9], in experiment [10] and in experiment [11] was “inactive” each time.
As for `O=P(O)(O)O`, the Potency in experiment [1], in [2], in experiment [3], in [4], in experiment [5] and in experiment [6] was over 92 µM each time. Moreover, the molecule was classed as inactive in experiment [7] and in experiment [12]. The values for the activity change, negative = cytotoxicity in experiment [13] and in experiment [8] were -12.4% and -8.72%, respectively. In addition, the Potency entry in experiment [9], in experiment [10] and in [11] was “inactive” in each case.
With `[O-][N+](=Nc1ccccc1)c1ccccc1`, the Potency in experiment [1], in [2], in experiment [3], in experiment [4], in experiment [5] and in [6] was over 92 µM in each case. The molecule was called inactive in experiment [7] and in [12]. Besides, the activity change, negative = cytotoxicity is 4.21% in [13] and -5.77% in experiment [8]. The Potency result in experiment [9], in experiment [10] and in [11] was “inactive” each time.
Take `Oc1cccc(O)c1O`: the Potency in [4] and in experiment [5] was over 92 µM in each case. In experiment [7], the outcome was inactive. The activity change, negative = cytotoxicity in experiment [13] was -18.3%. The Potency result in [9] and in experiment [10] was “inactive” throughout.
For `C=C1C(CCl)(CCl)C2(Cl)C(Cl)C(Cl)C1(Cl)C2(Cl)Cl` (configuration not stated), the Potency is 31 µM (active) in [2]; 48.2 µM (active) in [3]; over 92 µM in experiment [4]; over 92 µM in [5]; 50 µM (active) in [6]; 50.1 µM (active) in experiment [10]. In addition, in experiment [11], the Potency was 31.6 µM (active). The activity change, negative = cytotoxicity in [13] was -112% (active); in experiment [8], -80.2% (active).
On to `CC(C)(C)CC(C)(C)c1ccc(OCCO)cc1`, for which the Potency in experiment [1], in experiment [2], in [5] and in experiment [6] was over 92 µM throughout. Moreover, the molecule was classed as inactive in experiment [7] and in [12]. Moreover, the activity change, negative = cytotoxicity in experiment [8] is -28.8%. The Potency result in [9] and in experiment [11] was “inactive” in each case.
Take `Cc1ncc[nH]1`: the Potency in experiment [1], in experiment [2], in experiment [3], in [4], in experiment [5] and in [6] was over 92 µM throughout. Also, the call in experiment [7] and in experiment [12] was inactive. Moreover, the results for the activity change, negative = cytotoxicity in [13] and in experiment [8] were -1.34% and -6.23%, respectively. For the same molecule, the Potency entry in experiment [9], in [10] and in [11] was “inactive” in each case.
For the molecule `CCCCC`, the Potency in experiment [1], in experiment [2], in experiment [3], in experiment [4], in experiment [5] and in experiment [6] was over 92 µM in each case. Moreover, the call in experiment [7] and in experiment [12] was inactive. Also, the activity change, negative = cytotoxicity was 6.23% in experiment [13] and -10.6% in experiment [8]. The Potency entry in [9], in experiment [10] and in experiment [11] was “inactive” each time.
